ADAM10 inh – human ADAM10 inhibitors, primary screen, biochemical, QFRET, HTS; inhibition, % at 7 µM; AID 720582, 2013; recombinant ADAM10, EDANS/DABCYL FRET peptide cleavage, 3 h; Disintegrin and metalloproteinase domain-containing protein 10 (Homo sapiens), O14672; 370,000 tested, 0.62% active;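 active = inhibition above a per-campaign cutoff equal to the mean of compounds falling between control-based bounds plus 3 SD, cut at about 20% in these data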;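 note: 0% = DMSO wells while the 100% control is not disclosed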
APOBEC3A inh – APOBEC3A ssDNA deaminase inhibitors, primary screen, selectivity assay for APOBEC3G inhibitor project, biochemical, FAM/TAMRA oligo cleavage fluorescence | 330,000 tested, 0.41% active | DNA dC->dU-editing enzyme APOBEC-3A (Homo sapiens), P31941 | recombinant A3A, FAM/TAMRA ssDNA deamination fluorescence | inhibition, % at 20 µM | AID 493011, 2011;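 active = at least 40% inhibition at 20 µM here, with at most 30% in a related deaminase screen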;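 note: plate controls were A3A with DMSO for no effect and wells lacking A3A enzyme for full effect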
ADAM17 inh – ADAM17 inhibitors, primary screen, biochemical, QFRET; AID 720648, 2013; 370,000 tested, 0.83% active; inhibition, % at 6.95 µM; recombinant ADAM17, EDANS/DABCYL FRET peptide cleavage;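 active = inhibition above the mean of compounds lying between control limits plus 3 SD, set per campaign, cut at about 8.5% in these data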;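 note: 0% = DMSO-only wells as the low control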
APOBEC3G inh – APOBEC3G DNA deaminase inhibitors, primary screen, biochemical, fluorescence, single-stranded DNA substrate, uHTS; DNA dC->dU-editing enzyme APOBEC-3G (Homo sapiens), Q9HC16; recombinant A3G, ssDNA deamination FAM/TAMRA fluorescence; 330,000 tested, 0.28% active; inhibition, % at 20 µM;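 active = inhibition of at least 40% at 20 µM, with no more than 30% in the related APOBEC3A deaminase screen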;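 note: plate controls were DMSO wells with A3G for no effect and wells lacking A3G enzyme for full effect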
Target sequence (Q9HC16 whole entry, looked up): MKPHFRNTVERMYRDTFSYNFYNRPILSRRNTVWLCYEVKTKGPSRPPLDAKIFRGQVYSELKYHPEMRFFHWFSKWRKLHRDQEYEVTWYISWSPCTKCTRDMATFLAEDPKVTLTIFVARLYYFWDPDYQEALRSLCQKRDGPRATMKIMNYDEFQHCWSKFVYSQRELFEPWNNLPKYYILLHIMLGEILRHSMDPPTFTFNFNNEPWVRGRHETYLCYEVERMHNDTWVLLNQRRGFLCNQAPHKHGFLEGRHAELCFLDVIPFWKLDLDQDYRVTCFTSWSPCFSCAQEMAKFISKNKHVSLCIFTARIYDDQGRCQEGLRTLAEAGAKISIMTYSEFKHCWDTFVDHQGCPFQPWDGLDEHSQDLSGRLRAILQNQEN
CendR NRP1 mod – modulators of CendR peptide binding to NRP-1, primary screen, biochemical, fluorescence polarization, uHTS | FAM-RPARPAR peptide binding to NRP-1 | Neuropilin-1 (Homo sapiens), O14786 | inhibition, % at 25 µM | AID 602438, 2012 | 360,000 tested, 0.85% active;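 active = inhibition or corrected inhibition above about 18%, plus a signal ratio from 0.5 to 1.5, limit read from the data, passing the limit was not always enough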
APOBEC3A confirm – APOBEC3A deaminase inhibitors, retest, confirmation, selectivity assay for APOBEC3G inhibitor project, biochemical, single concentration, fluorescence readout; shares compounds with APOBEC3A inh; recombinant A3A, ssDNA deaminase UDG fluorescence assay; inhibition, % at 20 µM; 1,400 tested, 63% active;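 active = inhibition reaching a set limit, 80% of the first screen's cutoff, at 20 µM in any replicate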;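 note: plate controls were DMSO wells with A3A for no effect and wells lacking A3A enzyme for full effect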
UDG ctr A3A – E. coli UDG inhibitors, confirmation, counter-screen for APOBEC3A inhibitor project, biochemical, single concentration, fluorescence, FAM/TAMRA oligo | AID 504714, 2011 | UDG counterscreen, FAM/TAMRA uracil oligo fluorescence | shares compounds with APOBEC3A inh | 1,000 tested, under 10 active | inhibition, % at 20 µM; call rule not given here
* = called active by the depositor; x = no result shown. The list is not random: actives were taken first. Their share in the collection is about 2.4%.

SMILES	ADAM10 inh	APOBEC3A inh	ADAM17 inh	APOBEC3G inh	CendR NRP1 mod	APOBEC3A confirm	others
COC(=O)[C@]12C[C@H](CC(=O)N3CCN(C(=O)C4CC4)CC3)C(=O)N(Cc3ccc(Cl)cc3Cl)C1=C[C@H](C1CCCC1)O[C@@H]2C	5	x	0	x	x	x
COC(C(=O)Nc1ccc(Cl)cc1C)c1ccccc1 (stereo not given)	0	53*	1	12	5	12
CCOC(=O)Cn1cc(C#N)c2ccccc21	-3	-2	-3	-9	7	x
COc1cccc(OCCn2cc(C(C)=O)c3ccccc32)c1	-2	48*	0	7	-6	14
CC[n+]1ccccc1/C=C/Nc1ccccc1	1	61*	-2	18	7	70*	UDG ctr A3A=7
CCn1c(C)[n+](CC(O)COCC2CC=CCC2)c2ccccc21 (stereo not given)	-3	66*	-3	29	6	75*	UDG ctr A3A=-2
CC(C)(C)c1ccc(S(=O)(=O)N2CCC(C(=O)NCC3COCCO3)CC2)cc1 (stereo not given)	-7	x	-3	x	x	x
CC1(C#CC[N+]2(C)CCCCC2)CCC2C(O1)c1ccccc1OC2(C)C (stereo not given)	2	75*	0	21	-1	61*	UDG ctr A3A=1
COc1ccc(/C=C(\C)C(=O)c2c(C)cc(C)[nH]c2=O)cc1	2	3	1	6	8	x
O=C(CSc1ccc(F)cc1)NNC(=O)c1ccccc1Br	5	0	-1	-1	4	x
CC[n+]1c(/C=C/N(C)c2ccccc2)n(-c2ccccc2)c2ccc(-c3nc4ccccc4s3)cc21	x	61*	x	5	-39	48*
C[C@@H]1CN(C(=O)OC(C)(C)C)CCN1c1ccc(Br)c(C#N)c1	-26	x	-7	x	x	x
Cc1ccc(/C=N/n2c(C)n[nH]c2=S)o1	-4	1	-5	20	-9	x
CC(=NN1CCN(c2ccccn2)CC1)c1ccccc1O	-8	x	-2	x	x	x
Cn1c2ccccc2c2cc(/C=N/NC(=O)c3cc(O)cc(O)c3)ccc21	-218	55*	-54	20	-19	60*	UDG ctr A3A=2
O=C1c2ccccc2C(=O)N1CCN1CCCCC1	6	-2	-6	-2	-6	x
COC(=O)c1ccccc1NC(=O)c1noc2c1CCC2	-5	59*	-6	23	-12	47*
O=[N+]([O-])c1cccc(/C=N/n2c(C3CCCCC3)n[nH]c2=S)c1	-1	-7	1	9	-4	x
COc1ccc(Cl)cc1N(CC(=O)Nc1ccc2c(c1)OCO2)S(C)(=O)=O	-2	42*	0	3	15	8
CCN1CCN(c2ccc(S(=O)(=O)N3CCOCC3)cc2NC(=O)C(C)Oc2ccc(Cl)cc2)CC1 (stereo not given)	2	56*	-3	11	14	44*	UDG ctr A3A=2
COc1ccc(-c2cc(-c3cc(C)ccc3O)[nH]n2)cc1	17	-1	5	-5	-1	x
CCOC(=O)c1[nH]ncc1CN1CCc2ccc(NC(=O)C3CCCO3)cc2C1 (stereo not given)	-10	54*	-3	-8	-12	-7	UDG ctr A3A=-3
O=C(Nc1ccc(N2C(=O)CC(c3ccccc3)C2=O)c(Cl)c1)c1ccccn1 (stereo not given)	8	x	2	x	x	x
CC(C)CN1C(=O)C[C@@]2(C(=O)N(C)c3ccc(NS(=O)(=O)C4CCCCC4)cc32)C1c1ccccc1 (stereo not given in full)	1	x	-1	x	x	x
CC(C)C[C@@H](CN1CCC[C@H]1CN1C(=O)C(=O)NC[C@@H]1Cc1ccc(O)cc1)N1C[C@H](Cc2ccccc2)N(CC2CCCCC2)C(=O)C1=O	-6	x	0	x	-9	x

Screening data as filed in PubChem.
